Giardia FBPA inh = blocks Giardia fructose-bisphosphate aldolase activity. A8B2U2. purified Giardia FBPA. Potency, µM (top dose mostly 59.6 µM), for the others: at the top dose activity, negative = inhibition, usual class: inhibitors. 290,000 compounds, 0.71% hits. AID 2451; also: nearly all actives have a fitted effect of over 55% in size
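40 nM FBPA preincubated 10 min at RT with compound (up to 57.5 uM final), then substrate plus GAPDH/TPI/NAD/arsenate coupling and diaphorase/resazurin added. Fluorescence read after 20 min at RT, 525/598 nm.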
RE007 growth inh = less growth of the S. pombe RE007 Vpr strain; AID 651644; S. pombe RE007 Vpr strain, BacTiter-Glo ATP luminescence, 24 h; Potency, µM (series often up to 92.2 µM), for inactives: at the highest dose activity change, negative = less growth, actives largely listed as inhibitors; 360,000 compounds, 0.21% hits; active = well fitted falling curve with a large enough effect; inconclusive = small, poorly fitted or top-dose-only effect; inactive = no such curve, though single readings can be large or run the other way; also: nearly all actives have a fitted effect of over 50% in size
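Fission yeast RE007 carrying one integrated HIV-1 vpr copy, seeded at OD 0.01 in PMG+AL medium with 23 nL pinned compound. Grown 24 h at 30 degrees; viability read by BacTiter-Glo luminescence after 5 min.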
TbPYK inhibitor = blocks Trypanosoma brucei pyruvate kinase. Q57TT1. TbPYK enzyme, Kinase-Glo Plus ATP luminescence, 45 min. Potency, µM (series often up to 76.8 µM), for the others: at the highest dose activity, negative = inhibition, most hits filed as inhibitors. 410,000 compounds, 0.12% hits. AID 624173; also: nearly all actives have a fitted effect of over 50% in size
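TbPYK + substrate in 50 mM TEA pH 7.2, 100 mM KCl, 10 mM MgCl2, 0.05% BSA, 0.01% Tween-20; cpd pinned; ADP 130 uM final; 45 min RT; Kinase-Glo Plus 10 min; luminescence endpoint.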
Sm TGR inh = blocks Schistosoma mansoni thioredoxin glutathione reductase. Q962Y6. purified TGR, DTNB reduction, TNB absorbance 405 nm. Potency, µM (series often up to 114 µM), for the others: at the top dose activity change, negative = inhibition, most hits filed as inhibitors. 360,000 compounds, 3% hits; also: nearly all actives have a fitted effect of over 60% in size
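TGR 20 nM + NADPH 100 uM (dispensed conc.), cpd preinc 15 min RT; start with NADPH (500 uM addition) then DTNB (15 mM addition). Kinetic TNB absorbance, 405 nm filter. Four-parameter Hill fit across titration.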
LmPK inh = blocks Leishmania mexicana pyruvate kinase activity; Q27686; purified LmPK, Kinase-Glo ATP luminescence, 1 h; Potency, µM (titrated, usually from 57.5 µM), for inactives: at the highest dose activity change, negative = inhibition, most hits filed as inhibitors; 290,000 compounds, 0.37% hits; AID 1721
Target sequence (Q27686 whole entry, looked up): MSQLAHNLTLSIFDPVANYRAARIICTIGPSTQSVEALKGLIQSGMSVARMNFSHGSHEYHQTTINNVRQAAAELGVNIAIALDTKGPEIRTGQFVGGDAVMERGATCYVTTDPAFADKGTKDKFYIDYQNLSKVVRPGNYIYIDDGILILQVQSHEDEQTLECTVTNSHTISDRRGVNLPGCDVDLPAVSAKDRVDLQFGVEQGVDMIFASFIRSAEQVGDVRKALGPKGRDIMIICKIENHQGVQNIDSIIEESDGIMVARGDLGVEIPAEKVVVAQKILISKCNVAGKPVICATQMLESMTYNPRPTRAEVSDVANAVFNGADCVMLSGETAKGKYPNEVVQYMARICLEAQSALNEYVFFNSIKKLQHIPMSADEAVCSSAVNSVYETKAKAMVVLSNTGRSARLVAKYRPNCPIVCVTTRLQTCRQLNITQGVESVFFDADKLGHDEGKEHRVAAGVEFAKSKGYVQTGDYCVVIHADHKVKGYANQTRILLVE
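Pyruvate kinase activity monitored as ATP production (luciferase luminescence). Conditions: 0.1 nM enzyme, 0.5 mM PEP, 0.1 mM ADP, 1 h, RT; normalized against uninhibited and no-enzyme wells.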
Active calls of the source: *. Hits are enriched below; roughly 3.3% of the tested compounds scored in any of these assays. Unless noted, calls follow the shape of the dose curve; as a rule, active = well fitted curve in the direction sought with a large enough effect; inconclusive = small, poorly fitted or top-dose-only effect, or another doubt; inactive = no such curve, though single readings can be large; an effect the other way counts as inactive or inconclusive. % is scaled to controls: 0 for no effect and ±100 for the full control effect; potency is read from the fitted curve at half-maximal effect.

For CCOc1ccc(NC(=S)C(C#N)=C2N(C)c3ccccc3N2C)cc1 the results were Giardia FBPA inh -23%, RE007 growth inh 2%, TbPYK inhibitor -7%, Sm TGR inh -6% and LmPK inh -4%.
Cc1ccc(-c2nc(-c3ccccn3)no2)cc1Cl was read as Giardia FBPA inh -18%, RE007 growth inh inconclusive, TbPYK inhibitor -27%, Sm TGR inh 4% and LmPK inh 14µM*.
For CC(=O)Nc1ccc(N2C(=O)CC(Sc3nc4ccccc4s3)C2=O)cc1 (configuration not stated) the results were Giardia FBPA inh -4%, RE007 growth inh -7%, TbPYK inhibitor 3% and LmPK inh 2%.
For Cc1cc(C)cc(N2C(=O)CC(N3CCOCC3)C2=O)c1 (configuration not stated) the results were Giardia FBPA inh 2%, RE007 growth inh -10%, TbPYK inhibitor -1%, Sm TGR inh 50µM* and LmPK inh -1%.
For COc1ccc(NC(=O)C(C)(C)Oc2ccc(Cl)cc2)cn1 the results were RE007 growth inh -14%, TbPYK inhibitor -15% and Sm TGR inh 1%.
`Cc1cccc(Cn2c(Cc3ccccc3)nc3ccccc32)c1` gave Giardia FBPA inh 19%, RE007 growth inh -6%, TbPYK inhibitor -2%, Sm TGR inh 0% and LmPK inh 7%.
CCOC(=O)CNC(=O)CN1C(=O)CC(c2ccco2)Sc2ccccc21 (configuration not stated) was read as Giardia FBPA inh 10%, RE007 growth inh -14%, TbPYK inhibitor 3%, Sm TGR inh -36% and LmPK inh 9%.
For N#Cc1nc(-c2ccco2)oc1NCc1cccnc1 the results were Giardia FBPA inh 1%, RE007 growth inh 15%, TbPYK inhibitor -10%, Sm TGR inh 89µM* and LmPK inh -1%.
For COC(=O)c1sc(S(=O)(=O)N2CCCCC2)c(C(=O)OC)c1C the results were Giardia FBPA inh -1%, RE007 growth inh -2%, TbPYK inhibitor -15%, Sm TGR inh -23% and LmPK inh 5%.
`O=C1N(c2ccccc2)C[C@@H]2C[C@@H](c3cccs3)N3CCC[C@@]123` gave Giardia FBPA inh -13%, RE007 growth inh 13%, TbPYK inhibitor -4%, Sm TGR inh 16µM* and LmPK inh -5%.
For CCOC(=O)c1ccc(Nc2c(-c3ccc(O)c(OC)c3)nc3nc[nH]n23)cc1 the results were TbPYK inhibitor -15% and Sm TGR inh 32µM*.
Screening Cc1nn(C)c2c1c(-c1ccccc1)cc(=O)n2CC(=O)Nc1ccccc1C(F)(F)F returned TbPYK inhibitor 4% and Sm TGR inh -2%.
Screening Cc1nn2c(N3CCCC3)c3c(nc2c1-c1ccccc1)CCC3 returned Giardia FBPA inh -8%, RE007 growth inh -6%, TbPYK inhibitor -2%, Sm TGR inh 11µM* and LmPK inh 3%.
`Cc1[nH]c2ccccc2c1C(c1ccncc1)N1CCN(c2ccccn2)CC1` (configuration not stated) gave Giardia FBPA inh 0%, RE007 growth inh -1%, TbPYK inhibitor 15%, Sm TGR inh 1µM* and LmPK inh 2%.
For Cc1nc(C(F)(F)F)ccc1C(=O)N1CCC1(C)C(=O)NS(=O)(=O)c1cccc(C#N)c1 (configuration not stated) the results were RE007 growth inh 3% and TbPYK inhibitor 3%.
For COC(=O)CCCC1=CC2=CC(=O)C(C)(OC(=O)c3cnc4ccccc4n3)C(=O)C2=CO1 (configuration not stated) the results were Giardia FBPA inh -10%.
`CCC(=O)Nc1ccccc1N1CCN(c2ccc(F)cc2)CC1` gave Giardia FBPA inh -6%, RE007 growth inh 15%, TbPYK inhibitor -7%, Sm TGR inh 0% and LmPK inh -2%.
Screening Cc1cccc(NC(=O)C2CC(=O)n3ncnc3N2)c1 (configuration not stated) returned Giardia FBPA inh -2%, RE007 growth inh 41%, TbPYK inhibitor -3%, Sm TGR inh 2% and LmPK inh 3%.
COc1cccc(C(=O)NC(=S)Nc2ccc(Cl)c(C(=O)O)c2)c1 was read as Giardia FBPA inh inconclusive, RE007 growth inh -12%, TbPYK inhibitor -2%, Sm TGR inh 32µM* and LmPK inh -2%.
CN(C)CCCn1c(=O)n(Cc2ccco2)c(=O)c2c3c(sc21)CCCCC3 was read as Giardia FBPA inh -2%, RE007 growth inh 4%, TbPYK inhibitor inconclusive, Sm TGR inh 35µM* and LmPK inh 0%.
Nc1ccc(N(CCO)CCO)cc1 was read as Giardia FBPA inh 5µM*, RE007 growth inh -11%, TbPYK inhibitor -9%, Sm TGR inh 7.1µM* and LmPK inh -18%.
`COC1=C(OC)C(=O)C(CCCCCCCCCCO)=C(C)C1=O` gave Giardia FBPA inh 4.5µM*, TbPYK inhibitor 10%, Sm TGR inh inconclusive and LmPK inh 15%.
CC(=O)c1ccc(-n2nncc2C(C)(C)C)cc1 was read as Giardia FBPA inh 3%, RE007 growth inh 49%, TbPYK inhibitor 4%, Sm TGR inh 0% and LmPK inh 2%.
Screening C=CCN(CC=C)CCOc1cc(C)ccc1[N+](=O)[O-] returned Giardia FBPA inh inconclusive, RE007 growth inh -8%, TbPYK inhibitor 12%, Sm TGR inh -36% and LmPK inh -6%.
Screening C1CN(CC2CCN(c3nc4nonc4nc3N3CCSCC3)CC2)CCO1 returned Giardia FBPA inh 6%, RE007 growth inh 4%, TbPYK inhibitor 0%, Sm TGR inh 28µM* and LmPK inh 1%.
`O=C(N[C@@H](Cc1ccccc1)C(=O)Nc1ccc(F)cc1)C1CCNCC1` gave RE007 growth inh 6%, TbPYK inhibitor 10%, Sm TGR inh 0% and LmPK inh 0%.
`Cc1ccc(CNC(=O)C2CCCN(C(=O)N(C)C)C2)cc1` (configuration not stated) gave Giardia FBPA inh 4%, RE007 growth inh 10%, TbPYK inhibitor 0%, Sm TGR inh -19% and LmPK inh 9%.
